Results on five molecules are retold here after PubChem BioAssay (EPA / NIEHS).

Results filed as inconclusive are left out. Active and inactive are the calls of the source. Rule for the calls, unless noted: active = hit-call score of the fitted dose curve at least 0.9, where 1 is the maximum; inactive = score below 0.9.

For experiment [1], the target named is Paired box protein Pax-6 (Homo sapiens) (UniProt P26367). In words: ATG_Pax6_CIS: Attagene CIS-FACTORIAL HepG2 Assay for human Paired Box 6 (PAX6) (AID 2282956). Particulars: HepG2 CIS-FACTORIAL PAX6 reporter transcription, RNA readout; actives raise or lower the signal. The method, boiled down:
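Transient MRTU transfection of HepG2 → compound exposure 24 h → TriZol RNA, oligo(dT) RT → PCR, 6-FAM primer extension, HpaI cut → capillary electrophoresis; activity fitted both directions against DMSO.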

The nature of experiment [2]: ATG_PXRE_CIS: Attagene CIS-FACTORIAL HepG2 Assay for human Pregnane X Receptor Element (PXRE) (AID 2282957). To be noted: HepG2 Attagene CIS-FACTORIAL PXRE reporter, mRNA; actives raise or lower the signal. The method, boiled down: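 Transiently transfected HepG2 cells were dosed and incubated for 24 h. RNA was then isolated, DNase-treated, reverse-transcribed and reporter sequences amplified. Labeled, HpaI-digested fragments were quantified by capillary electrophoresis against DMSO.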

Experiment [3] can be described thus: ATG_PPRE_CIS: Attagene CIS-FACTORIAL HepG2 Assay for human Peroxisome Proliferator-activated Response Element (PPRE) (AID 2282958). To be noted: HepG2 PPRE cis-element reporter, Attagene transcription factor profiling; actives raise or lower the signal. Put shortly: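 Read-out: fluorescent reporter mRNA fragments resolved by capillary electrophoresis after RT-PCR. HepG2 cells carried transiently transfected PPRE-driven cis reporter constructs and were dosed for 24 h; gain or loss of signal fitted relative to DMSO.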

Experiment [4] is described as follows: ATG_RORE_CIS: Attagene CIS-FACTORIAL HepG2 Assay for human RAR-related Orphan Receptor Element (RORE) (AID 2282959). Particulars: HepG2 Attagene cis-factorial RORE reporter, mRNA; actives raise or lower the signal. Put shortly: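 Readout: fluorescent reporter mRNA by RT-PCR plus capillary electrophoresis, 24 h after dosing transfected HepG2 cells. Endogenous transcription factor activity on a cis promoter element is measured. Gain or loss of signal fitted against DMSO.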

The nature of experiment [5]: ATG_Sox_CIS: Attagene CIS-FACTORIAL HepG2 Assay for human SRY-box transcription factor (SOX) (AID 2282960). Particulars: HepG2 Attagene cis-factorial SOX reporter, mRNA; actives raise or lower the signal. The method, boiled down:
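Read-out: fluorescent RT-PCR products of SOX1-linked reporter transcripts resolved by capillary electrophoresis, fitted bidirectionally against DMSO. Transiently transfected HepG2 cells, 24 h after chemical exposure, endogenous transcription factor activity.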

In experiment [6] the target is Transcription factor Sp1 (Homo sapiens) (UniProt P08047). Nature of the experiment: ATG_Sp1_CIS: Attagene CIS-FACTORIAL HepG2 Assay for human Specificity Protein 1 (Sp1) (AID 2282961). To be noted: HepG2 Sp1 cis-reporter transcription, actives raise or lower the signal. Put shortly: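 Read-out: fluorescence of 6-FAM-labeled, HpaI-digested RT-PCR products separated by capillary electrophoresis. HepG2 cells carried transfected cis-element reporter units and were exposed to chemicals for 24 h; gain or loss of signal fitted relative to DMSO.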
Sequence of Transcription factor Sp1 (Homo sapiens) (P08047 whole entry, looked up): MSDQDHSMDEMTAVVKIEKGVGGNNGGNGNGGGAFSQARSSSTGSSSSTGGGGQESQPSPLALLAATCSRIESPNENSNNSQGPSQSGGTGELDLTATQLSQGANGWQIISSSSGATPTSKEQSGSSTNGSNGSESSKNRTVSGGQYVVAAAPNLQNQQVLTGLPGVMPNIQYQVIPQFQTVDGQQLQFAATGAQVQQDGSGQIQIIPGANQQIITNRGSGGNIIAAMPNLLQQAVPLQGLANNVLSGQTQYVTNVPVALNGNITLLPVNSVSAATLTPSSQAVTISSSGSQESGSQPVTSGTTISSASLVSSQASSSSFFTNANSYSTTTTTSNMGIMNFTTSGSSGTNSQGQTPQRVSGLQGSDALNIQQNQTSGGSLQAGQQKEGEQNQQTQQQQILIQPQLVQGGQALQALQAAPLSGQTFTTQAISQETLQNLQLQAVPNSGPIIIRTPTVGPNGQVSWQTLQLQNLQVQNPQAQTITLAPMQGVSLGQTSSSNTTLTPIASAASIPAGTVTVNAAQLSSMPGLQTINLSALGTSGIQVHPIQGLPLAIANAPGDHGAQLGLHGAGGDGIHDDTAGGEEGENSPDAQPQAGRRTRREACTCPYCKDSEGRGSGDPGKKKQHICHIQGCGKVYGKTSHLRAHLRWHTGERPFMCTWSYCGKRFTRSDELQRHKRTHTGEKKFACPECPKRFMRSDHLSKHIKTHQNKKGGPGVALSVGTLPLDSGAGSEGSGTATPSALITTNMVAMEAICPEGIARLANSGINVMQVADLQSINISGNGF

The nature of experiment [7]: ATG_SREBP_CIS: Attagene CIS-FACTORIAL HepG2 Assay for human Sterol Regulatory Element Binding (SREBP) (AID 2282962). Particulars: HepG2 Attagene cis-factorial SREBP reporter, mRNA; actives raise or lower the signal. The method, boiled down:
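Transfected HepG2 (cis-regulated reporter library, endogenous TFs) → compound 24 h → total RNA → oligo(dT) RT → reporter-specific PCR → FAM primer extension, HpaI cut → CE fluorescence. Fit bidirectional vs DMSO.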

Experiment [8] has as its target Signal transducer and activator of transcription 3 (Homo sapiens) (UniProt P40763). In words: ATG_STAT3_CIS: Attagene CIS-FACTORIAL HepG2 Assay for human Signal Transducer and Activator of Transcription 3 (STAT3) (AID 2282963). Particulars: HepG2, Attagene cis-factorial STAT3 reporter transcription; actives raise or lower the signal. The method, boiled down:
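After a 24 h compound incubation, total RNA from MRTU-transfected HepG2 cells was converted to cDNA and reporter sequences PCR-amplified, labelled and profiled by capillary electrophoresis. Gain and loss of signal were referenced to DMSO.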

Experiment [9] in a line: ATG_TA_CIS: Attagene CIS-FACTORIAL HepG2 Assay for human TA Basal Promoter (AID 2282964). To be noted: HepG2 Attagene CIS-factorial TA basal promoter reporter; actives raise or lower the signal. Put shortly: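 Fluorescence from labelled RT-PCR reporter fragments, separated by capillary electrophoresis, gives the signal. Cells: HepG2 transiently carrying multiple reporter units, 24 h chemical dosing. Gain or loss relative to DMSO.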

The nature of experiment [10]: ATG_TCF_b_cat_CIS: Attagene CIS-FACTORIAL HepG2 Assay for human T-Cell-Factor with beta-catenin (TCF/b-cat) (AID 2282965). To be noted: HepG2 TCF/beta-catenin cis-reporter transcription, actives raise or lower the signal. The method, boiled down:
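Measured: reporter mRNA in HepG2 transiently transfected with cis-promoter reporter units, 24 h after chemical addition. Fitting was bidirectional, DMSO as negative control.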

Experiment [11] can be described thus: ATG_TGFb_CIS: Attagene CIS-FACTORIAL HepG2 Assay for human Transforming Growth Factor (TGF) (AID 2282967). To be noted: HepG2 Attagene CIS TGFb reporter, mRNA transcription; actives raise or lower the signal. Put shortly: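 Bidirectional fitting relative to DMSO gave the endpoint. Underlying data: reporter mRNA from HepG2 cells carrying transiently transfected cis-regulated reporter constructs, harvested 24 h after dosing and analyzed by RT-PCR and capillary electrophoresis.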

A short description of experiment [12]: ATG_VDRE_CIS: Attagene CIS-FACTORIAL HepG2 Assay for human Vitamin D Receptor Element (VDRE) (AID 2282968). To be noted: HepG2 VDRE cis-reporter transcription, actives raise or lower the signal. The method, boiled down:
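In transiently transfected HepG2 liver cells, gain or loss of reporter mRNA after 24 h exposure is scored relative to DMSO, using fluorescence detection by capillary electrophoresis of RT-PCR products.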

In experiment [13] the target is Nuclear receptor subfamily 1 group I member 3 (Homo sapiens) (UniProt Q14994). In words: ATG_CAR_TRANS: Attagene TRANS-FACTORIAL HepG2 Assay for human Constitutive Androstane Receptor (CAR) (AID 2282969; active = hit-call score of the fitted dose curve at least 0.9, where 1 is the maximum;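 note: activators raise reporter mRNA above DMSO so AC50 marks induction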). To be noted: HepG2 Attagene TRANS-FACTORIAL CAR reporter. Put shortly: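 Readout is reporter mRNA induction, quantified by fluorescent primer extension and capillary electrophoresis after RT-PCR. Cells were HepG2 transiently carrying chimeric NR-Gal4 constructs with GAL4-UAS reporters, treated for 24 h; activity scored upward from DMSO.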
Sequence of Nuclear receptor subfamily 1 group I member 3 (Homo sapiens) (Q14994 whole entry, looked up, the tested form may be a part): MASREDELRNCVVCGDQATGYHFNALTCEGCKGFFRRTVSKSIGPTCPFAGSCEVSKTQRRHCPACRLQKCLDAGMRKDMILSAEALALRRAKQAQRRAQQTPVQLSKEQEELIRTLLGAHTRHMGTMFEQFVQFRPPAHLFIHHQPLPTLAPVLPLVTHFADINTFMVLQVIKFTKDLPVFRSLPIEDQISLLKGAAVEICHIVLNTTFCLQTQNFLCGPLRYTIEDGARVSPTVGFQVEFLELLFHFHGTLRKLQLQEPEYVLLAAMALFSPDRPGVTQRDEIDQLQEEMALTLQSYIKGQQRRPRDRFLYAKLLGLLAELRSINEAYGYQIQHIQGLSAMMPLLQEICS

For experiment [14], the target named is Estrogen receptor (Homo sapiens) (UniProt P03372). Nature of the experiment: ATG_ERa_TRANS: Attagene TRANS-FACTORIAL HepG2 Assay for human Estrogen Receptor alpha (ERa) (AID 2282970; active = hit-call score of the fitted dose curve at least 0.9, where 1 is the maximum). To be noted: HepG2 Attagene TRANS ERa GAL4 reporter, mRNA. The method, boiled down: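 Transactivation via ERa-Gal4 chimera in HepG2; 24 hour incubation; reporter mRNA detected by fluorescence RT-PCR and capillary electrophoresis.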
Sequence of Estrogen receptor (Homo sapiens) (P03372 whole entry, looked up, the tested form may be a part): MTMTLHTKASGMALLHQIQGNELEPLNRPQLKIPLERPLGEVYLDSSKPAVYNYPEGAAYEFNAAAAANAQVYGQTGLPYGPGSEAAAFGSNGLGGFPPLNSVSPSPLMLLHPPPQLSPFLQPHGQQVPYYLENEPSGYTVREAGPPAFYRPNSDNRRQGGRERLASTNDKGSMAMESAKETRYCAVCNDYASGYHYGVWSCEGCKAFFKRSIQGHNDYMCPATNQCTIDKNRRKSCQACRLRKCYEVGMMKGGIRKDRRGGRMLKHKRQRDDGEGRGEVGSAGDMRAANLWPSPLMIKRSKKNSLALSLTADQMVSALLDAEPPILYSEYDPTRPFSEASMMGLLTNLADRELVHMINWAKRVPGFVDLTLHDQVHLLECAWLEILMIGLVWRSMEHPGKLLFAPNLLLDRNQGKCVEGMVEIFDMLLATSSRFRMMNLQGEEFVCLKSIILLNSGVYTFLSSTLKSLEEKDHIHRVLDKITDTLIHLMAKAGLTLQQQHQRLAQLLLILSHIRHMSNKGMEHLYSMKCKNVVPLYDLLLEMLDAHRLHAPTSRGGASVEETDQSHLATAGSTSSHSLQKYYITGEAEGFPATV

In experiment [15] the target is X-box-binding protein 1 (Homo sapiens) (UniProt P17861). Nature of the experiment: ATG_Xbp1_CIS: Attagene CIS-FACTORIAL HepG2 Assay for human X-box Binding Protein 1 (XBP1) (AID 2282972). Particulars: HepG2 XBP1 cis-element reporter, Attagene multiplex; actives raise or lower the signal. The method, boiled down:
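HepG2, transient MRTU transfection (cis-promoter driven), 24 h compound exposure. Total RNA → oligo(dT) RT → PCR → 6-FAM labeling → HpaI cut → CE. Bidirectional fit vs DMSO.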

Experiment [16] can be described thus: ATG_GAL4_TRANS: Attagene TRANS-FACTORIAL HepG2 Assay for GAL4 (Internal Marker) (AID 2282976; active = hit-call score of the fitted dose curve at least 0.9, where 1 is the maximum). Particulars: HepG2 Attagene TRANS GAL4 internal marker reporter. The method, boiled down: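 Fluorescence from capillary electrophoresis of labelled RT-PCR products quantifies reporter mRNA induction after 24 h dosing of HepG2 cells carrying transfected GAL4-UAS reporter transcription units. Vehicle DMSO serves as baseline.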

The nature of experiment [17]: ATG_TAL_CIS: Attagene CIS-FACTORIAL HepG2 Assay for human TAL Basal Promoter (AID 2282966).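 Note: background control endpoint measuring basal TAL promoter reporter mRNA not a specific factor.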 Particulars: HepG2 Attagene cis-factorial TAL promoter reporter; actives raise or lower the signal. The method, boiled down:
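Readout: reporter mRNA, fluorescence by CE. System: HepG2, transient multi-reporter transfection, endogenous TF activity. Exposure: 24 h. Analysis: bidirectional, DMSO-normalized; background control.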

Experiment [18] addresses Steroid hormone receptor ERR1 (Homo sapiens) (UniProt P11474). In words: ATG_ERRa_TRANS: Attagene TRANS-FACTORIAL HepG2 Assay for human Estrogen-Related Receptor alpha (ERRa) (AID 2282971; active = hit-call score of the fitted dose curve at least 0.9, where 1 is the maximum). Particulars: HepG2 Attagene TRANS reporter, ERRa transactivation. Put shortly:
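HepG2 cells were transiently transfected with multiple GAL4-UAS reporter units, then dosed with compound for 24 h. Total RNA was reverse-transcribed, reporter cDNA PCR-amplified and fluorescently labelled, and fragments resolved by capillary electrophoresis; induction was compared with DMSO.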

A short description of experiment [19]: ATG_M_19_TRANS: Attagene TRANS-FACTORIAL HepG2 Assay for M19 Transcription Factor (Internal Marker) (AID 2282974; active = hit-call score of the fitted dose curve at least 0.9, where 1 is the maximum). To be noted: HepG2 Attagene TRANS-FACTORIAL M19 internal marker reporter. Put shortly:
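24 h chemical exposure of transiently transfected HepG2 (MRTU library). RNA → oligo(dT) RT → PCR → 6-FAM labelling → HpaI cut → CE fluorescence. Positive-direction fit vs DMSO baseline; background internal-marker readout.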

The target in experiment [20] is Estrogen-related receptor gamma (Homo sapiens) (UniProt P62508). In words: ATG_ERRg_TRANS: Attagene TRANS-FACTORIAL HepG2 Assay for human Estrogen-Related Receptor gamma (ERRg) (AID 2282977; active = hit-call score of the fitted dose curve at least 0.9, where 1 is the maximum;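 note: hits increase reporter signal over DMSO so potencies reflect activators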). Particulars: HepG2 Attagene TRANS reporter, ERRg transactivation. Put shortly: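 HepG2 cells transiently transfected with multiplexed GAL4-UAS reporter units and chimeric NR-Gal4 constructs were exposed to test chemicals for 24 h. Reporter mRNA was measured by RT-PCR, 6-FAM primer extension, HpaI digestion and capillary electrophoresis; gain-of-signal versus DMSO.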
Sequence of Estrogen-related receptor gamma (Homo sapiens) (P62508 whole entry, looked up, the tested form may be a part): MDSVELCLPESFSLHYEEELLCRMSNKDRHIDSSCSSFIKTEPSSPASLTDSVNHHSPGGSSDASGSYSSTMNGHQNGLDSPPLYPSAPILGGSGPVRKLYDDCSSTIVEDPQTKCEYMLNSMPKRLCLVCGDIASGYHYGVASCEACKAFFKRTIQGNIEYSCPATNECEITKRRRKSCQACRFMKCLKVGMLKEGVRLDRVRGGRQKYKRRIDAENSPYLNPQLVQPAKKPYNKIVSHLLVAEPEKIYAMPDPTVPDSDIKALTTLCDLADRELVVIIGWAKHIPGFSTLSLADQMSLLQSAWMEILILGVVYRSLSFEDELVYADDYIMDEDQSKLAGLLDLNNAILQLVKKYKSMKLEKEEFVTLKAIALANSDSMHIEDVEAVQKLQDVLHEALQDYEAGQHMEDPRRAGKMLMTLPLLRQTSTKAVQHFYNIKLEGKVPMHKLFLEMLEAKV

Sequence of Signal transducer and activator of transcription 3 (Homo sapiens) (P40763 whole entry, looked up): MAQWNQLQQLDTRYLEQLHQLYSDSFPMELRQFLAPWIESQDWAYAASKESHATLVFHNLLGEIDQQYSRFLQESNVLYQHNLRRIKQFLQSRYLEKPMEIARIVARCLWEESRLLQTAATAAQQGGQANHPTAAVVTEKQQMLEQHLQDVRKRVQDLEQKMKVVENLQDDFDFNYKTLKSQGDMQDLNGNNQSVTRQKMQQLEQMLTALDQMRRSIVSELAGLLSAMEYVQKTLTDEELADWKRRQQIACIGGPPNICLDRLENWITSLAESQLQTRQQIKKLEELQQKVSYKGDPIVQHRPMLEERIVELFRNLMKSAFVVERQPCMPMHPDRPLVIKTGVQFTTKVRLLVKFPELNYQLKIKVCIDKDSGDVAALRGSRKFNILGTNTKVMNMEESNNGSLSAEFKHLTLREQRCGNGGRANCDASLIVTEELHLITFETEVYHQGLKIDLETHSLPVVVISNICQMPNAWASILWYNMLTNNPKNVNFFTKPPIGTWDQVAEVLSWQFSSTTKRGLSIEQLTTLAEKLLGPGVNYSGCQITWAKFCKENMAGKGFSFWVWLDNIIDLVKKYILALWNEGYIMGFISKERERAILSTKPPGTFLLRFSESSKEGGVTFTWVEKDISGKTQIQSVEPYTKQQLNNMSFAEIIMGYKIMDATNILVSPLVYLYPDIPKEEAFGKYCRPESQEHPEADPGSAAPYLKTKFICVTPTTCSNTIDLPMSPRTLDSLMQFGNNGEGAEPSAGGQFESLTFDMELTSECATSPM
Sequence of X-box-binding protein 1 (Homo sapiens) (P17861 whole entry, looked up): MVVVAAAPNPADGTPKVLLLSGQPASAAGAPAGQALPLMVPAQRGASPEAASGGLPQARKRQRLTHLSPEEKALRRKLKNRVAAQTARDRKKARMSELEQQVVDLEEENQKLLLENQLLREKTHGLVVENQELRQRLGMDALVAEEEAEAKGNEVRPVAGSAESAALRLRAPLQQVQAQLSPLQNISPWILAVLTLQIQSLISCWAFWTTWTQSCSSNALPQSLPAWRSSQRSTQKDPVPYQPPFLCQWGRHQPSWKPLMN
Sequence of Paired box protein Pax-6 (Homo sapiens) (P26367 whole entry, looked up): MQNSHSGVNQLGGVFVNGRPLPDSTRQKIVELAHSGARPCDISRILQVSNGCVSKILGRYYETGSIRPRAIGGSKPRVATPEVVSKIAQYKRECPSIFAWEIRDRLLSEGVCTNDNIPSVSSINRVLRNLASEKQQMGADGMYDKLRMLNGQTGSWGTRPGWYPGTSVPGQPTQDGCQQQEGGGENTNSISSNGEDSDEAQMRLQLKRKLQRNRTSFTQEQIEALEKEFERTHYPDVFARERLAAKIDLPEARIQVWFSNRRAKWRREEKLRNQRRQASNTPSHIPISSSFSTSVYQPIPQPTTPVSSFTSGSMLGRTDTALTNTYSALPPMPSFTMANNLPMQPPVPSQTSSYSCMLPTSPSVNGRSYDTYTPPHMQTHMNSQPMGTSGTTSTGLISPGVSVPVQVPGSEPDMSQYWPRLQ
Sequence of Steroid hormone receptor ERR1 (Homo sapiens) (P11474 whole entry, looked up, the tested form may be a part): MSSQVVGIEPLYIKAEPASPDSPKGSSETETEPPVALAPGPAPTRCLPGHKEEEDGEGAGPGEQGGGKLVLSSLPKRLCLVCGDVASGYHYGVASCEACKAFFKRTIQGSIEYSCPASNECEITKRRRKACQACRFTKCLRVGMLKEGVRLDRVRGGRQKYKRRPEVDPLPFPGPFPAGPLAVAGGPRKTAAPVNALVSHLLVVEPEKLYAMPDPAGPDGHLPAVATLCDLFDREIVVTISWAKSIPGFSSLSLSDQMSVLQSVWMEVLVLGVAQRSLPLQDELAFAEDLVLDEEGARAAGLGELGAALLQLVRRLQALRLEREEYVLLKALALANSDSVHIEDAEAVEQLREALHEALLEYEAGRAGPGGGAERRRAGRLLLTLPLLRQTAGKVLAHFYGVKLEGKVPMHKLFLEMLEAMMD

One may read the AC50 as the concentration at which the activity in the assay is half-maximal. Turning to `O=c1c2ccccc2nnn1CCl`, the outcome in experiment [1], in experiment [3], in experiment [4], in [5], in experiment [6] and in experiment [7] was inactive. Besides, the outcome in experiment [8], in experiment [9], in experiment [10], in experiment [11], in experiment [12] and in experiment [13] was inactive. Further, the call in experiment [14], in experiment [15] and in [16] was inactive. The AC50 in experiment [2] was 7.09 µM (active).
For `OC1CCCC1`, the call in experiment [1], in [3], in [4], in [5], in experiment [6] and in [7] was inactive. Further, the molecule was called inactive in experiment [8], in [9], in experiment [10], in [17], in experiment [11] and in experiment [18]. Besides, the molecule was classed as inactive in experiment [15], in experiment [19], in experiment [16] and in [20]. The AC50 in experiment [2] is 48.8 µM (active).
For `CC(=O)OCC(C)OC(C)=O` (stereo not drawn), the result in [1], in [2], in [3], in experiment [4], in experiment [5] and in experiment [6] was inactive. The outcome in [7], in [8], in [9], in experiment [10], in [11] and in experiment [12] was inactive. The molecule was classed as inactive in experiment [15] and in experiment [19].
Consider `CCCCCCCCCCCCCCCC[N+](C)(C)CC`, for which the molecule was classed as inactive in experiment [1], in experiment [2], in experiment [3], in experiment [5], in [6] and in [7]. The call in experiment [8], in [9], in experiment [17], in [18] and in experiment [15] was inactive. For the same molecule, the AC50 in experiment [4] is 8.95 µM (active); in experiment [10], 5.99 µM (active); in experiment [12], 9.07 µM (active); in [20], 9.59 µM (active).
On to `Nc1ccc(Oc2ccc(N)c(N)c2)cc1`, for which the result in experiment [1], in experiment [2], in [5], in experiment [6], in experiment [7] and in experiment [8] was inactive. Moreover, the call in [9], in experiment [10], in [11], in experiment [12], in experiment [14] and in experiment [15] was inactive. Also, the result in experiment [16] and in experiment [20] was inactive. In addition, the AC50 in experiment [3] is 58.4 µM (active); in experiment [4] it was 27.5 µM (active).
